# Assay results taken from PubChem BioAssay (EPA / NIEHS).
# Calls of active or inactive are those of the source. Rule for the calls: active = hit-call score of the fitted dose curve at least 0.9, where 1 is the maximum; inactive = score below 0.9.
# Test: APR_HepG2_P-H2AX_1hr: Apredica 1-hour HepG2 Assay for H2AX Phosphorylation (AID 2282673)
# Details: high-content imaging, actives raise or lower the signal
# Description: APR_HepG2_1hr is a cell-based, multiplexed-readout assay that uses HepG2, a human liver cell line, with measurements taken at 1 hour after chemical dosing in a 384-well plate.APR_HepG2_P-H2AX_1hr is one of 10 assay component(s) measured or calculated from the APR_HepG2_1hr assay. It is designed to make measurements of dna content, a form of viability reporter, as detected with fluorescence intensity signals by HCS Fluorescent Imaging technology.Data from the assay component APR_HepG2_P-H2AX_1hr was analyzed into 1 assay endpoint. This assay endpoint, APR_HepG2_P-H2AX_1hr, was analyzed with bidirectional fitting relative to DMSO as the negative control and baseline of activity. Using a type of viability reporter, measures of protein for gain or loss-of-signal activity can be used to understand the signaling at the pathway-level as they relate to the gene . Furthermore, this assay endpoint can be referred to as a primary readout, because this assay has produced multiple assay endpoints where this one serves a signaling function. To generalize the intended target to other relatable targets, this assay endpoint is annotated to the dna binding intended target family, where the subfamily is cellular response to DNA damage stimulus.
# Cells were treated with dimethyl sulfoxide (DMSO) as a solvent control at a final concentration of 0.5% v/v or with compounds in DMSO with a resulting final DMSO concentration of 0.5% v/v. Compound treatment was done at concentrations of 0.39, 0.78, 1.56, 3.12, 6.24, 12.5, 25, 50, 100, and 200 uM in duplicate on each plate. Cells were treated with compounds for 1, 24, or 72 hr. Carbonyl […] m-chloro-phenylhydrazone (CCCP) and taxol were used as positive controls for mitochondrial function and cytoskeletal stability, respectively; DMSO served as the negative control for this experiment. Cells were fixed by the direct addition of 50 uL formaldehyde in Hank's Balanced Salt Solution (HBSS) to a final concentration of 3.7%. After incubation in the fixation medium for 30 min at room temperature (293-298 K), cells were rinsed twice with HBSS and treated with cell permeabilization buffer (16 uL of 0.5% Triton X-100) for 10 min at room temperature (293-298 K) before labeling. For mitochondrial membrane potential and mitochondrial measurements, pre-fixed cells were incubated with 50 uL of MitoTracker Red CMXRos (Invitrogen) at a concentration of 250 nM for 30 min before fixation. In the remaining cases, post-fixed cells were labeled by incubation with a multiplexed mixture of primary antibodies in HBSS for 60 min at room temperature (293-298 K) to detect immunoreactivity of c-Jun (1:500), phospho-histone H3 (1:100), phospho-histone H2A.x (1:200), p53 (1:400), alpha-tubulin (1:200) and Hoechst 33342 (2 ug/mL). Cells were labeled for multiplexed imaging on two separate plates: a) Hoechst 33342, MitoTracker Red, phospho-histone H3, and alpha-tubulin, and b) Hoechst 33342, phospho-histone H2A.x, and c-Jun. A final rinse with HBSS (50 uL) was performed before analysis. The primary and secondary antibodies for the proteins were phospho-histone H3 (rabbit anti-phospho-histone H3 and FITC-donkey anti-rabbit IgG), phospho-histone H2A.x (mouse anti-phospho-histone H2A.x and FITC-donkey anti-mouse IgG), c-Jun (rabbit anti-phospho-c-Jun and Cy3-donkey anti-rabbit IgG), p53 (sheep anti-p53 and Cy5-donkey anti-sheep IgG), alpha-tubulin (mouse anti-alpha-tubulin and Cy5-donkey anti-mouse IgG). These antibodies are available as the CellCiphr HepG2 assay kit (Millipore).Digital images of each well were captured using a Cellomics ArrayScan VTI (Thermo Scientific Cellomics) (0.8 NA objective, 0.63x optical coupler, and XF-93 filter set) at 20x magnification. The images were acquired using the autofocus feature of the ArrayScan instrument, which entails the following steps. First, the camera focuses on channel 1 (Hoechst 33342), where nuclei are identified. Second, a Z offset of 1 um is used for capturing mitochondria (MitoTracker Red). […]
SMILES,outcome,AC50
COc1nc(C)nc(NC(=O)NS(=O)(=O)c2ccccc2CCC(F)(F)F)n1,inactive,
COc1ccc(C(c2ccc(OC)cc2)C(Cl)(Cl)Cl)cc1,inactive,
CCCCNC(=O)n1c(NC(=O)OC)nc2ccccc21,inactive,
C#CCOS(=O)OC1CCCCC1Oc1ccc(C(C)(C)C)cc1 (stereo not given),inactive,
CCCN(CCC)c1c([N+](=O)[O-])cc(S(N)(=O)=O)cc1[N+](=O)[O-],,88.7 µM (active)
CCCCOC(=O)c1ccccc1C(=O)OCCCC,inactive,
CN(C)C(=S)SSC(=S)N(C)C,inactive,
Oc1ccccc1-c1ccccc1,inactive,
CCON=C(CC)C1=C(O)CC(c2c(C)cc(C)cc2C)CC1=O (stereo not given),inactive,
CNC(=O)ON=CC(C)(C)SC,inactive,
CCCCC(CC)COC(=O)c1ccccc1C(=O)OCC(CC)CCCC (stereo not given),inactive,
O=C(Nc1ccccc1)Nc1ccnc(Cl)c1,inactive,
CC(C)Oc1cc(-n2nc(C(C)(C)C)oc2=O)c(Cl)cc1Cl,inactive,
CCCCNC(=O)OCC#CI,inactive,
C=CCC1=C(C)C(OC(=O)C2C(C=C(C)C)C2(C)C)CC1=O (stereo not given),inactive,
CCOP(=S)(OCC)SCn1c(=O)oc2cc(Cl)ccc21,inactive,
CON(C)C(=O)Nc1ccc(Cl)c(Cl)c1,inactive,
N#Cc1cc(Br)c(O)c(Br)c1,inactive,
C=CC1(C)OC(=O)N(c2cc(Cl)cc(Cl)c2)C1=O (stereo not given),inactive,
CC(Oc1ccc(Cl)cc1Cl)C(=O)O (stereo not given),inactive,

SMILES,outcome,AC50
C=CCC1=C(C)[C@@H](OC(=O)[C@@H]2[C@@H](C=C(C)C)C2(C)C)CC1=O,inactive,
N#CC(CCc1ccc(Cl)cc1)(Cn1cncn1)c1ccccc1 (stereo not given),inactive,
CC1=C(C(=O)Nc2ccccc2)SCCO1,inactive,
Cc1cc(Cl)ccc1OCC(=O)O,inactive,
CCNc1nc(Cl)nc(NC(C)C)n1,inactive,
COC(=O)c1ccccc1C(=O)OC,inactive,
COP(=S)(OC)Oc1nc(Cl)c(Cl)cc1Cl,inactive,
CCOC(=O)CC(SP(=S)(OC)OC)C(=O)OCC (stereo not given),inactive,
Fc1ccc(Oc2ccnc3cc(Cl)cc(Cl)c23)cc1,inactive,
COc1nc(NC(C)C)nc(NC(C)C)n1,inactive,
OC(c1ccc(Cl)cc1)(c1cncnc1)c1ccccc1Cl (stereo not given),inactive,
CCOc1cc(Oc2ccc(C(F)(F)F)cc2Cl)ccc1[N+](=O)[O-],inactive,
CCNc1nc(Cl)nc(NCC)n1,inactive,
CC(C)C1(C)N=C(c2nc3ccccc3cc2C(=O)O)NC1=O (stereo not given),inactive,
O=C(O)COc1nc(Cl)c(Cl)cc1Cl,inactive,
CC(C)(C)c1ccc(CSc2cnn(C(C)(C)C)c(=O)c2Cl)cc1,inactive,
N#Cc1nn(-c2c(Cl)cc(C(F)(F)F)cc2Cl)c(N)c1S(=O)C(F)(F)F (stereo not given),inactive,
Cc1ccc(-c2c(Cl)nc(C#N)n2S(=O)(=O)N(C)C)cc1,inactive,
COC(=O)N(OC)c1ccccc1COc1ccn(-c2ccc(Cl)cc2)n1,inactive,
CS/C(C)=N/OC(=O)N(C)SN(C)C(=O)O/N=C(\C)SC,inactive,
